Values without a mark were called inactive. Results filed as inconclusive are left out. Entries that show only a call come without a potency. Active and inactive are the calls of the source. The call rests on the fitted dose curve; in most records, active means well fitted curve in the direction sought with a large enough effect in the repeat runs; inconclusive means weak or mixed curves; inactive means no such curve, though single readings can be large; an effect the other way counts as inactive or inconclusive.
How the values were obtained:
[1] = qHTS RealTime-Glo MT Cell Viability Assay in HEK293 cells - 16 hour (AID 1224872); further: top concentration of the series differs between compounds; nearly all actives have a fitted effect of over 50% in size
Method in brief: (§1)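 Tox21 10K qHTS, HEK293, 600 cells/well, RealTime-Glo reagent co-dispensed with cells; 5 h preincubation, compound by pintool, 37 C, luminescence at 0–40 h.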

[2] = qHTS RealTime-Glo MT Cell Viability Assay in HepG2 cells - 8 hour (AID 1224873); further: nearly all actives have a fitted effect of over 55% in size
Method in brief: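 HepG2 cells (600/well) mixed with RealTime-Glo MT reagent, settled 5 h at 37 C/5% CO2 before compound addition. Nonlytic NanoLuc luminescence from viable-cell prosubstrate reduction read repeatedly during 40 h treatment at 37 C.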

[3] = qHTS RealTime-Glo MT Cell Viability Assay in HEK293 cells - 40 hour (AID 1224874); conditions: RealTime-Glo luminescence; max response: stronger effect = lower value; further: nearly all actives have a fitted effect of over 50% in size
Method in brief: (§2)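 Measured as luminescence from the same continuously cultured HEK293 wells at successive time points (0, 8, 16, 24, 32, 40 h) after compound addition. Reagent present from seeding; dosing at 5 h; incubation 37 C.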

[4] = A CellTox Green Cytotoxicity Assay to monitor cytotoxicity in HEK293 cells - 24 hour (AID 1224875); further: nearly all actives have a fitted effect of over 45% in size; further: potency means the concentration at half of the fitted maximal effect
Method in brief: (§3)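 Homogeneous no-lysis format: HEK293 cell suspension mixed with CellTox Green reagent, seeded, incubated 5 h at 37 C/5% CO2, then dosed by pintool with compound in DMSO.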

[5] = A CellTox Green Cytotoxicity Assay to monitor cytotoxicity in HepG2 cells - 16 hour (AID 1224876); further: nearly all actives have a fitted effect of over 45% in size; further: potency means the concentration at half of the fitted maximal effect
Method in brief: (§4)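 Fluorescent DNA-binding dye, 600 HepG2 cells/well, 5 h preincubation then compound in DMSO; same plates read at 0–40 h, 37 C.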

[6] = qHTS RealTime-Glo MT Cell Viability Assay in HepG2 cells - 32 hour (AID 1224877); further: nearly all actives have a fitted effect of over 55% in size
Method in brief: (§5)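 Cells + NanoLuc/prosubstrate dispensed (600 cells/well) → 5 h at 37 C/5% CO2 → compounds in DMSO transferred → 40 h incubation at 37 C, luminescence read at 0, 8, 16, 24, 32, 40 h.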

[7] = A CellTox Green Cytotoxicity Assay to monitor cytotoxicity in HepG2 cells - 24 hour (AID 1224878); further: nearly all actives have a fitted effect of over 45% in size; further: potency means the concentration at half of the fitted maximal effect
Method in brief: as §4

[8] = A CellTox Green Cytotoxicity Assay to monitor cytotoxicity in HepG2 cells - 40 hour (AID 1224879); further: nearly all actives have a fitted effect of over 40% in size; further: potency means the concentration at half of the fitted maximal effect
Method in brief: as §4

[9] = A CellTox Green Cytotoxicity Assay to monitor cytotoxicity in HEK293 cells - 32 hour (AID 1224881); further: nearly all actives have a fitted effect of over 40% in size; further: potency means the concentration at half of the fitted maximal effect
Method in brief: as §3

[10] = A CellTox Green Cytotoxicity Assay to monitor cytotoxicity in HepG2 cells - 0 hour (AID 1224882); further: nearly all actives have a fitted effect of over 35% in size
Method in brief: as §4

[11] = A CellTox Green Cytotoxicity Assay to monitor cytotoxicity in HepG2 cells - 32 hour (AID 1224883); further: nearly all actives have a fitted effect of over 50% in size; further: potency means the concentration at half of the fitted maximal effect
Method in brief: as §4

[12] = A CellTox Green Cytotoxicity Assay to monitor cytotoxicity in HEK293 cells - 8 hour (AID 1224884); further: nearly all actives have a fitted effect of over 35% in size; further: potency means the concentration at half of the fitted maximal effect
Method in brief: as §3

[13] = qHTS RealTime-Glo MT Cell Viability Assay in HepG2 cells - 16 hour (AID 1224885); further: nearly all actives have a fitted effect of over 50% in size
Method in brief: as §5

[14] = qHTS RealTime-Glo MT Cell Viability Assay in HEK293 cells - 8 hour (AID 1224887)
Method in brief: as §2

[15] = A CellTox Green Cytotoxicity Assay to monitor cytotoxicity in HEK293 cells - 16 hour (AID 1224888); further: nearly all actives have a fitted effect of over 35% in size; further: potency means the concentration at half of the fitted maximal effect
Method in brief: as §3

[16] = qHTS RealTime-Glo MT Cell Viability Assay in HepG2 cells - 0 hour (AID 1224889); further: nearly all actives have a fitted effect of over 50% in size
Method in brief: as §5

[17] = A CellTox Green Cytotoxicity Assay to monitor cytotoxicity in HepG2 cells - 8 hour (AID 1224890); further: nearly all actives have a fitted effect of over 45% in size; further: potency means the concentration at half of the fitted maximal effect
Method in brief: as §4

[18] = qHTS RealTime-Glo MT Cell Viability Assay in HEK293 cells - 0 hour (AID 1224880)
Method in brief: as §2

[19] = qHTS RealTime-Glo MT Cell Viability Assay in HEK293 cells - 24 hour (AID 1224886)
Method in brief: as §1

[20] = qHTS assay to identify small molecule antagonists of the estrogen receptor alpha (ER-alpha) signaling pathway using the BG1 cell line in the presence of 0.1 nM 17-beta-estradiol - cell viability counter screen (AID 1259241); further: nearly all actives have a fitted effect of over 40% in size
Method in brief: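 Estradiol-stimulated (0.1 nM) VM7Luc4E2 cells exposed to compounds 22 hr; viability measured by fluorescence of cleaved CellTiter-Fluor substrate after 30 min.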

Structure (SMILES)	Potency [1]	outcome [2]	max response [3]	Potency [4]	Potency [5]	Potency [6]	Potency [7]	Potency [8]	Potency [9]	outcome [10]	Potency [11]	Potency [12]	Potency [13]	Potency [14]	Potency [15]	outcome [16]	Potency [17]	outcome [18]	Potency [19]	outcome [20]
CCc1ccc(C2CCNCC2)cc1	inactive	inactive	7.03%	inactive	inactive	inactive	inactive	inactive	inactive	inactive	inactive	inactive	inactive	inactive	inactive	inactive	inactive			
CN(C)CCN(C)C	inactive	inactive	7.83%	inactive	inactive	inactive	inactive	inactive	inactive	inactive		inactive	inactive	inactive	inactive	inactive	inactive	inactive	inactive	inactive
NC1(c2ccccc2)CCCCC1	inactive	inactive	-3.55%	inactive	inactive	inactive		inactive	inactive	inactive	inactive	inactive	inactive	inactive	inactive		inactive	inactive	inactive	inactive
O=C(Cl)C(Cl)Cl	inactive	inactive	1.34%	inactive	inactive	inactive		inactive	inactive	inactive	inactive	inactive	inactive	inactive	inactive	inactive	inactive	inactive	inactive	inactive
BrCC1CO1 (stereo not given)	inactive	inactive	5.87%	inactive	inactive	inactive	inactive	inactive	inactive		inactive	inactive	inactive	inactive	inactive	inactive	inactive	inactive	inactive	inactive
CCNc1nc(NCC)nc(SC)n1	inactive	inactive	-13.3%	inactive	inactive	inactive	inactive	inactive	inactive		inactive	inactive		inactive	inactive	inactive	inactive	inactive		inactive
COP(=O)(OC)O/C(C)=C/C(=O)N(C)C	inactive	inactive	13.5%	inactive	inactive	inactive		inactive	inactive	inactive	inactive	inactive	inactive		inactive	inactive	inactive	inactive	inactive	inactive
CCCOC(=O)Cc1ccc(OCC(=O)N(CC)CC)c(OC)c1	inactive	inactive	-5.19%	inactive	inactive	inactive	inactive	inactive	inactive		inactive	inactive	inactive	inactive	inactive	inactive	inactive	inactive	inactive	
COc1cccc(C=O)c1	inactive	inactive	-0.107%	inactive	inactive	inactive		inactive	inactive	inactive	inactive	inactive	inactive		inactive	inactive	inactive	inactive	inactive	inactive
CCCN1CCC[C@@H]2Cc3nc(N)ncc3C[C@H]21	inactive	inactive	3.64%	16.9 µM (active)	21.3 µM (active)	inactive	21.3 µM (active)	21.3 µM (active)	16.9 µM (active)		21.3 µM (active)	19 µM (active)		inactive	19 µM (active)	inactive	23.9 µM (active)	inactive	inactive	inactive
CCCCCCC1CCOC1=O (stereo not given)	inactive	inactive	-0.816%	inactive	inactive	inactive		inactive	inactive	inactive	inactive	inactive	inactive	inactive	inactive		inactive	inactive	inactive	inactive
CCN1CCCC1CNC(=O)C(O)(c1ccccc1)c1ccccc1 (stereo not given)	inactive	inactive	-2.61%	inactive	inactive	inactive	inactive	inactive	inactive		inactive	inactive	inactive	inactive	inactive	inactive	inactive	inactive	inactive	
ClCC1CO1 (stereo not given)	inactive	inactive	-2.45%	inactive	inactive	inactive		inactive	inactive	inactive	inactive	inactive	inactive	inactive	inactive	inactive	inactive	inactive		inactive
C=CCCC#N	inactive	inactive	6.33%	inactive	inactive	inactive		inactive	inactive	inactive	inactive	inactive		inactive	inactive	inactive	inactive	inactive	inactive	
CN(C)CCc1c[nH]c2cccc(OP(=O)(O)O)c12	inactive	inactive	-0.389%	inactive	inactive	inactive	inactive		inactive	inactive	inactive	inactive	inactive		inactive	inactive	inactive	inactive	inactive	inactive

From PubChem BioAssay (Tox21)
